Source: PubChem BioAssay (NCATS)
Inconclusive results are not listed. Where a call stands in place of a potency, no number is given. Activity calls are given as the source filed them. Calls follow the shape of the dose curve; as a rule, active = well fitted cell-killing curve with a large enough effect; inconclusive = small, poorly fitted or top-dose-only effect, or effect the other way; inactive = no such curve, though single readings can be large or run the other way.
Potency is read from the fitted curve at half-maximal effect.

Assay: Quantitative High-Throughput drug screen in 47 multiple myeloma cell lines against the NCATS MIPE library collection: KMS11_JCRBsus cell viability assay (AID 1919873); also: nearly all actives have a fitted effect of over 50% in size
Conditions: KMS11 myeloma viability, CellTiter-Glo ATP luminescence, 48 h; series mostly up to 45.8 µM
Text: PI: Beverly A. Mock Ph.D.
Laboratory of Cancer Biology and Genetics,
Center for Cancer Research, National Cancer Institute,
National Institute of Health, Bethesda, Maryland
Drug resistance and disease progression are common in multiple myeloma (MM) patients, underscoring the need for new therapeutic combinations. […] We hypothesized that effective combinations would reduce MYC expression and enhance p16 activity. […] These preclinical data identify potentially useful drug combinations for evaluation in drug-resistant MM and reveal potential mechanisms of combined drug sensitivity.
Described herein is the primary MIPE qHTS used to cherrypick compounds. Validated compounds were then further tested for potential synergistic activiy.
[1] Peat TJ, Gaikwad SM, Dubois W, Gyabaah-Kessie N, Zhang S, Gorjifard S, Phyo Z, Andres M, Hughitt VK, Simpson RM, Miller MA, Girvin AT, Taylor A, Williams D, D'Antonio N, Zhang Y, Rajagopalan A, Flietner E, Wilson K, Zhang X, Shinn P, Klumpp-Thomas C, McKnight C, Itkin Z, Chen L, Kazandijian D, Zhang J, Michalowski AM, Simmons JK, Keats J, Thomas CJ, Mock BA. Drug combinations identified by high-throughput screening promote cell cycle transition and upregulate Smad pathways in myeloma. Cancer Lett. 2023 Aug 1;568:216284. doi: 10.1016/j.canlet.2023.216284. Epub 2023 Jun 24. PMID: 37356470; PMCID: PMC10408729.
SEQUENCE No. (e.g., 1, 2, 3, etc.); […] (e.g., Cells, Incubation, Reagent, etc.); VALUE and DESCRIPTION.
1; Cells; 5 uL; white, solid bottom 1536-well Greiner assay plate.
2; Compounds; 23 nL; Kalypsis pin tool (Wako USA) equipped with a 1536-well pin head to transfer to the assay plates.
3; Incubation; 48 hours; 37C incubation.
4; Reagent;5uL; CellTiter Glo (Promega).
5; Detector; 425V; Luminescence; Viewlux PerkinElmer.
NOTES (numbers refer to Sequence numbers above)
1. The cell-based screening methods employed in this study were like those previously published. Briefly, the corresponding myeloma cell lines were screened in 1,536-well plates with 500 cells, 5-uL per well for inhibition of cell viability (assessed by measuring ATP levels with CellTiterGlo).
2. NCATS MIPE 4.0 library of approved and investigational drugs were added using the Kalypsis pin tool. Wells treated with DMSO only for 100% viability and media only for 0% viability were used as controls.
3. The assay plates were covered and incubated for 48 hours in a 37C, 5% CO2 incubator with controlled humidity.
4. After 48 hours, CellTilter-GloTM luminescent substrate mix (Promega) reagent was added to the assay plate and plates we incubated for 5 min at room temperature.
5. Signal was measured as median relative luminescence units on a ViewLux (PerkinElmer) multiplate reader.
[1] Heske CM, Davis MI, Baumgart JT, Wilson K, Gormally MV, Chen L, Zhang X, Ceribelli M, Duveau DY, Guha R, Ferrer M, Arnaldez FI, Ji J, Tran HL, Zhang Y, Mendoza A, Helman LJ, Thomas CJ. Matrix Screen Identifies Synergistic Combination of PARP Inhibitors and Nicotinamide Phosphoribosyltransferase (NAMPT) Inhibitors in Ewing Sarcoma. Clin Cancer Res. 2017 Dec 1;23(23):7301-7311. doi: 10.1158/1078-0432.CCR-17-1121. Epub 2017 Sep 12. PMID: 28899971; PMCID: PMC6636827.
With CC(=O)Oc1ccccc1C(=O)O the Potency was 10.5 µM (active). In the case of N#CC[C@H](C1CCCC1)n1cc(-c2ncnc3[nH]ccc23)cn1, the Potency is reported as 20.9 µM (active). With CC1(C)CNc2cc(NC(=O)c3cccnc3NCc3ccncc3)ccc21 the Potency was 20.9 µM (active). In the case of Cc1[nH]c(=O)c(C#N)cc1-c1ccc2nccn2c1, the Potency is reported as “inactive”. For CN[C@@H](C)C(=O)N[C@H]1CCCC[C@H]2CC[C@@H](C(=O)N[C@@H](c3ccccc3)c3cn(CCCCc4ccc(CCCCn5cc([C@@H](NC(=O)[C@@H]6CC[C@@H]7CCCC[C@H](NC(=O)[C@H](C)NC)C(=O)N76)c6ccccc6)nn5)cc4)nn3)N2C1=O, the Potency was “inactive”. In the case of NCCCC(N)(C(=O)O)C(F)F (stereo not given), the Potency is reported as 18.7 µM (active). In the case of CCCC(CCC)C(=O)O, the Potency is reported as “inactive”. In the case of Cc1ccccc1C(OCCN(C)C)c1ccccc1 (stereo not given), the Potency is reported as “inactive”. In the case of CCCn1c(=O)c2[nH]c(C34CC5CC3C[C@@H](C5)C4)nc2n(CCC)c1=O, the Potency is reported as “inactive”. In the case of O=C(O)CCc1ccc(NCc2cccc(Oc3ccccc3)c2)cc1, the Potency is reported as “inactive”. With CCCS(=O)(=O)Nc1ccc(F)c(C(=O)c2c[nH]c3ncc(-c4ccc(Cl)cc4)cc23)c1F the Potency was 8.33 µM (active). In the case of CCc1ccc(CCOc2ccc(CC3SC(=O)NC3=O)cc2)nc1 (stereo not given), the Potency is reported as “inactive”. For CNC[C@H](O)c1cccc(O)c1, the Potency was “inactive”. With NC(=O)c1ccc(I)c([N+](=O)[O-])c1 the Potency was “inactive”. In the case of COCC(=O)NCC=Cc1ccc2ncnc(Nc3ccc(Oc4ccc(C)nc4)c(C)c3)c2c1, the Potency is reported as 18.7 µM (active). In the case of Cc1cc(-c2ccc(CC(=O)Nc3ccc(-c4cccnc4)cc3)cc2)ccn1, the Potency is reported as 20.9 µM (active). In the case of COc1ccc(-c2ccc3c(N4CCOCC4)nc(N4C[C@@H](C)O[C@@H](C)C4)nc3n2)cc1CO, the Potency is reported as 0.059 µM (active). For CCC(C)(C)C(=O)O[C@H]1C[C@@H](C)C=C2C=C[C@H](C)[C@H](CC[C@@H]3C[C@@H](O)CC(=O)O3)[C@H]21, the Potency was 13.2 µM (active). For C1COC(NC(C2CC2)C2CC2)=N1, the Potency was “inactive”. In the case of S=C(NCc1ccc2c(c1)OCO2)N1CCN(c2ncnc3c2oc2ccccc23)CC1, the Potency is reported as 1.52 µM (active). In the case of CS(=O)(=O)Oc1ccc2c(NC(N)=O)c(C(=O)c3ccc(Cl)cc3Cl)oc2c1, the Potency is reported as 5.26 µM (active). In the case of COc1ccc(CC2=NN3C([C@@H](CCc4ccccc4)[C@@H](C)O)=NC(C)C3C(=O)N2)cc1OC (stereo not given in full), the Potency is reported as “inactive”. In the case of O=C(O)COCCN1CCN(C(c2ccccc2)c2ccc(Cl)cc2)CC1 (stereo not given), the Potency is reported as “inactive”. For Cc1c(CCOc2ccc(C(=O)O)cc2)c2cc(Cl)ccc2n1C(c1ccccc1)c1ccccc1, the Potency was “inactive”. In the case of O=c1[nH]cnc2[nH]ncc12, the Potency is reported as “inactive”. In the case of CN1CCN(CCCN2c3ccccc3Sc3ccc(C(F)(F)F)cc32)CC1, the Potency is reported as “inactive”. With O=c1n(CCCN2CCN(c3cccc(Cl)c3)CC2)nc2ccccn12 the Potency was “inactive”. With Cc1[nH]c(=O)c(C#N)cc1-c1ccncc1 the Potency was “inactive”. In the case of NC(=O)c1cnccn1, the Potency is reported as “inactive”. For COc1ccc(-c2oc3cc(OC)ccc3c2C(=O)c2ccc(C#N)cc2)cc1, the Potency was “inactive”. In the case of O=C(C=Cc1ccc(/C=C/C(=O)Nc2ccc(C3=NCCN3)cc2)cc1)Nc1ccc(C2=NCCN2)cc1, the Potency is reported as “inactive”. For CCN(c1ccccc1)c1cc(NC)[n+](C)c(C)n1, the Potency was “inactive”. For Cn1cnc2c(F)c(Nc3ccc(Br)cc3Cl)c(C(=O)NOCCO)cc21, the Potency was “inactive”. With NNCCc1ccccc1 the Potency was “inactive”. With CCCc1nc2c(C)cc(-c3nc4ccccc4n3C)cc2n1Cc1ccc(-c2ccccc2C(=O)O)cc1 the Potency was “inactive”. With Cc1cnc(NC(=O)C2=C(O)c3ccccc3S(=O)(=O)N2C)s1 the Potency was “inactive”. With Cc1ccc(N(CC2=NCCN2)c2cccc(O)c2)cc1 the Potency was 18.7 µM (active). For CCN(CC)CCCC(C)Nc1nc(C)cc(Nc2ccc3nc(C)cc(N)c3c2)n1 (stereo not given), the Potency was “inactive”. With CC(C)(Sc1ccc(CCN(CCCCC2CCCCC2)C(=O)NC2CCCCC2)cc1)C(=O)O the Potency was “inactive”. With Cc1cc2c(C(C)C)c(O)c(O)c(C=O)c2c(O)c1-c1c(C)cc2c(C(C)C)c(O)c(O)c(C=O)c2c1O the Potency was 5.9 µM (active).
